Values joined by “and” are separate entries in the source; they are usually repeats but may differ in a detail not shown here. Equal values may be shown once. Records with an inconclusive call do not appear. Where a call stands in place of a potency, no number is given. A structure can be active in one record and inactive in another. Active and inactive are the calls of the source. Unless noted, calls follow the shape of the dose curve; as a rule, active = well fitted curve in the direction sought with a large enough effect in the repeat runs; inconclusive = weak or mixed curves; inactive = no such curve, though single readings can be large; an effect the other way counts as inactive or inconclusive.
Assays:
[1] = target: Luciferin 4-monooxygenase (Photinus pyralis) (UniProt P08659); assay: qHTS assay to identify small molecule inhibitors of firefly luciferase (AID 1224835); also: nearly all actives have a fitted effect of over 25% in size
Chain of Luciferin 4-monooxygenase (Photinus pyralis) (P08659 whole entry, looked up): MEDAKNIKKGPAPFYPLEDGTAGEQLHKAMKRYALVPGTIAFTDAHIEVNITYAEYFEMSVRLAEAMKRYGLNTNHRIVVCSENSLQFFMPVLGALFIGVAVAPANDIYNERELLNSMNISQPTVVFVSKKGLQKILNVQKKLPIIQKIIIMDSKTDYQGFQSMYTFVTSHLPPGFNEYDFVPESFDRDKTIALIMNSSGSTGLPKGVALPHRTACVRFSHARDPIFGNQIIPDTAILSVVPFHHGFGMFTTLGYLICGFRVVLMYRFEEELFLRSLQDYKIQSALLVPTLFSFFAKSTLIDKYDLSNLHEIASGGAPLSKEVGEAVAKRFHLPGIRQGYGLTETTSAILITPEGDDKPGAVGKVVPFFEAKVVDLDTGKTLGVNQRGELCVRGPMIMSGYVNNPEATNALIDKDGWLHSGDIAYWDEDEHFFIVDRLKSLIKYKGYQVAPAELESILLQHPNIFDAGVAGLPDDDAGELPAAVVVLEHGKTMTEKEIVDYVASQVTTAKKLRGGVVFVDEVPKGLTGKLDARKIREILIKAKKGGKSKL
Summary of the method: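 Inhibition of purified Photinus luciferase is measured by luminescence. Substrate levels (D-luciferin, ATP) sit at their KM values. Each compound is tested in a concentration series.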

[2] = qHTS assay to identify small molecule agonists of the constitutive androstane receptor (CAR) signaling pathway - cell viability counter screen (AID 1224836); also: nearly all actives have a fitted effect of over 45% in size
Summary of the method: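 HepG2 cells stably carrying hCAR and a CYP2B6-2.2kb reporter were plated 4 h, then given compounds at 15 concentrations plus PK11195 (final 0.75 uM). After 23 h at 37 C, viability was read by CellTiter-Fluor fluorescence.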

[3] = qHTS assay to identify small molecule antagonists of the constitutive androstane receptor (CAR) signaling pathway - cell viability counter screen (AID 1224837); also: nearly all actives have a fitted effect of over 45% in size; also: potency is read from the fitted curve at half-maximal effect
Summary of the method: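 Cytotoxicity counter-screen: CellTiter-Fluor fluorescence after 23 h compound exposure (15-point qHTS) in double-stable HepG2-CYP2B6-hCAR cells, with 50 nM CITCO added.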

[4] = target: Nuclear receptor subfamily 1 group I member 3 (Homo sapiens) (UniProt Q14994); assay: qHTS assay to identify small molecule agonists of the constitutive androstane receptor (CAR) signaling pathway (AID 1224839); also: nearly all actives have a fitted effect of over 15% in size; also: potency is read from the fitted curve at half-maximal effect;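 as to activation: HepG2 cells stably carrying human CAR and a CYP2B6 luciferase reporter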
Chain of Nuclear receptor subfamily 1 group I member 3 (Homo sapiens) (Q14994 whole entry, looked up): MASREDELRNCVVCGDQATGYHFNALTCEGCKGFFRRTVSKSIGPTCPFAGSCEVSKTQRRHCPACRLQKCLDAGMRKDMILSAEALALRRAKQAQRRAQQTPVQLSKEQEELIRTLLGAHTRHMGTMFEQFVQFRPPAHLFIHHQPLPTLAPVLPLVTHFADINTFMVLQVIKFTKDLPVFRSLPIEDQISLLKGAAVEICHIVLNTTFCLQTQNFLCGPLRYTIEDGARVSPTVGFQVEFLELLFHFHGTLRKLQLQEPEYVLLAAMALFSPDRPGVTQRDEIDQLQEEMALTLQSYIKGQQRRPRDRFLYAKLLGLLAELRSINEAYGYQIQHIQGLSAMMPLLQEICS
Summary of the method: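 HepG2 cells stably expressing hCAR and a CYP2B6-2.2kb luciferase reporter were treated with compounds at 15 concentrations plus 0.75 uM PK11195 (final) for 24 h at 37 C; luminescence was read after ONE-Glo addition.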

[5] = qHTS assay to identify small molecule antagonists of the estrogen related receptor signaling pathway with the pleiotropic PPARgamma coactivator (PGC) from Tox21 10K library - cell viability counter screen (AID 1224840; active = well fitted cell-killing curve with a large enough effect in the repeat runs, not every such curve was filed as active; also: nearly all actives have a fitted effect of over 40% in size; also: potency is read from the fitted curve at half-maximal effect)
Summary of the method: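 Counter-screen for cytotoxicity: after 17.5 h compound exposure at 37 C, CellTiter-Fluor reagent added to PGC/ERR cells for 30 min and fluorescence read. Cells were seeded at 2,000 per well 6 h before dosing.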

[6] = qHTS assay to identify small molecule antagonists of the estrogen related receptor signaling pathway with the pleiotropic PPARgamma coactivator (PGC) from Tox21 10K library (AID 1224841; call rule not given here; also: actives are mostly falling curves and most rising ones were filed inactive; nearly all actives have a fitted effect of over 50% in size; also: potency is read from the fitted curve at half-maximal effect)
Summary of the method: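 Luminescence (One-Glo, 30 min at room temperature) after 18 h compound treatment at 37 C of PGC/ERR reporter cells plated at 2,000 cells/well and settled 6 h beforehand.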

[7] = qHTS assay to identify small molecule agonists of the estrogen related receptor signaling pathway with the pleiotropic PPARgamma coactivator (PGC) from Tox21 10K library (AID 1224842); also: nearly all actives have a fitted effect of over 15% in size
Summary of the method: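 Luminescence from One-Glo (30 min, room temperature) measured after PGC/ERR cells had 18 h at 37 C with pinned compound (23 nL in DMSO). Cells had been seeded at 2,000 per well and pre-incubated 6 h.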

[8] = target: Thyrotropin receptor (Homo sapiens) (UniProt P16473); assay: qHTS assay to identify small molecule agonists of the thyroid stimulating hormone receptor (TSHR) signaling pathway (AID 1224843; calls by dose curve; also: nearly all actives have a fitted effect of over 45% in size; also: potency is read from the fitted curve at half-maximal effect)
Chain of Thyrotropin receptor (Homo sapiens) (P16473 whole entry, looked up): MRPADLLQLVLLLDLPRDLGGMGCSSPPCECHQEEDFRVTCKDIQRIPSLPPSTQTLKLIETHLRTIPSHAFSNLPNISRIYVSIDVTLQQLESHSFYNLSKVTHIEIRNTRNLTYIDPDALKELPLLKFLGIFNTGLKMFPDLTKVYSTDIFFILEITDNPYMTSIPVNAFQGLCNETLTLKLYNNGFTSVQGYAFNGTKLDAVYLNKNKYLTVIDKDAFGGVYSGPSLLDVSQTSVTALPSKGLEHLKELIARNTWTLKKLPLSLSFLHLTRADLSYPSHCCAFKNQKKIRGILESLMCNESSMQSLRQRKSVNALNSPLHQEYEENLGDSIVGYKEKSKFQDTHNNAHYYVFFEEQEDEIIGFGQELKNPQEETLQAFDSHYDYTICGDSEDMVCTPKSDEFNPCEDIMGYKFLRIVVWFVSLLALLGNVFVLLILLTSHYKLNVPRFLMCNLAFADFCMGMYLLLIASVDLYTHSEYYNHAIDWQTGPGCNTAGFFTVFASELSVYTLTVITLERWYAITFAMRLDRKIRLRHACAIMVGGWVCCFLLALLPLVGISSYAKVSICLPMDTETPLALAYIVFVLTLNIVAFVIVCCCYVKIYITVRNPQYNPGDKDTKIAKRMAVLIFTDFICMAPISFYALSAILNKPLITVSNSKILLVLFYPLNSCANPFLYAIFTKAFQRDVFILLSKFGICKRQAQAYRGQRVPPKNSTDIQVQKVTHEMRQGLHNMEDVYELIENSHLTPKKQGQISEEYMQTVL
Summary of the method: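 Agonist activity read as cAMP rise via d2/cryptate HTRF competition, 1 h room-temperature detection, in HEK293 cells expressing TSHR. Fifteen-point titrations, each run in triplicate, with a 30 min room-temperature incubation beforehand.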

[9] = qHTS assay to identify small molecule agonists of the hypoxia (HIF-1) signaling pathway - cell viability counter screen (AID 1224844; calls by dose curve; also: nearly all actives have a fitted effect of over 50% in size; also: potency is read from the fitted curve at half-maximal effect)
Summary of the method: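 Cytotoxicity measured by CellTiter-Glo ATP luminescence in the wells also read for beta-lactamase signal. Cells were HRE-bla ME-180 (2,000/well, 0.5% dialyzed FBS), exposed to compounds for 17 h at 37C.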

[10] = qHTS assay to identify small molecule agonists of H2AX (AID 1224845; active = well fitted activation curve with a large enough effect in the signal ratio in the repeat runs, not every such curve was filed as active; the % refers to the signal ratio)
Summary of the method: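 Phospho-H2AX Ser139 measured by HTRF (ex 320 nm; em 665 and 620 nm) after 24 hr antibody incubation. Compounds, 15 concentrations, 0.76% DMSO, were applied to CHO-K1 cells for 3hr at 37C before lysis.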

[11] = qHTS assay to identify small molecule agonists of the hypoxia (HIF-1) signaling pathway (AID 1224846; active = well fitted activation curve with a large enough effect in the signal ratio in the repeat runs, not every such curve was filed as active; the % refers to the signal ratio)
Summary of the method: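 Compounds added to ME-180 cells carrying hypoxia-response-element beta-lactamase reporter (0.5% dialyzed FBS, 5 h preplating), 17 h at 37C; agonist activity detected by CCF4-AM B/G FRET read-out.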

[12] = qHTS assay to identify small molecule agonists of H2AX - cell viability counter screen (AID 1224847; calls by dose curve; also: nearly all actives have a fitted effect of over 30% in size; also: potency is read from the fitted curve at half-maximal effect)
Summary of the method: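 Wild-type CHO-K1 cells (10% FBS medium) were plated overnight at 37C, exposed to compounds at 15 concentrations for 3 hr at 37C (0.76% DMSO final), and viability was read as CellTiter-Glo luminescence after 30 min at room temperature.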

[13] = qHTS assay to identify small molecule agonists of the estrogen related receptor (ERR) signaling pathway from Tox21 library (AID 1224849; calls by dose curve; also: nearly all actives have a fitted effect of over 15% in size); conditions: ERR reporter cell line, ONE-Glo luciferase, 18 h; at 92.4 µM (top of the series)
Summary of the method: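 Luminescent agonist read-out (One-Glo, 30-minute room-temperature incubation) following 18-hour compound treatment at 37 C of the ERR cell line, which had been plated 6 hours before dosing.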

[14] = qHTS RealTime-Glo MT Cell Viability Assay in HepG2 cells - 24 hour (AID 1224867); also: nearly all actives have a fitted effect of over 50% in size
Summary of the method: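 Luminescence read-out: viable HepG2 cells reduce a prosubstrate to a NanoLuc substrate, giving a signal proportional to live cell number. Reads taken at 0, 8, 16, 24, 32 and 40 h of compound exposure at 37 C.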

[15] = qHTS assay to identify small molecule antagonists of the estrogen related receptor (ERR) signaling pathway from Tox21 library - cell viability counter screen (AID 1224834); also: nearly all actives have a fitted effect of over 30% in size; also: potency is read from the fitted curve at half-maximal effect
Summary of the method: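 CellTiter-Fluor fluorescence, read after 30 min at 37 C, measures viability of ERR cells. Cells plated at 2,000/well and incubated 6 h before pin-tool compound addition, then exposed 17.5 hours at 37 C.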

[16] = qHTS assay to identify small molecule antagonists of the estrogen related receptor (ERR) signaling pathway from Tox21 library (AID 1224848); also: nearly all actives have a fitted effect of over 50% in size; also: potency is read from the fitted curve at half-maximal effect
Summary of the method: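 Luciferase luminescence (ONE-Glo, 30 min room temperature) was the read-out. Cells of the NTP-supplied ERR line, 2,000 per well, were given 6 h at 37 C before compound addition in DMSO and 18 h exposure at 37 C.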

[17] = qHTS RealTime-Glo MT Cell Viability Assay in HEK293 cells - 32 hour (AID 1224868); also: nearly all actives have a fitted effect of over 50% in size; also: potency is read from the fitted curve at half-maximal effect
Summary of the method: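 Nonlytic real-time viability readout: viable cells convert prosubstrate to NanoLuc substrate, giving luminescence proportional to live cell number. HEK293, 600 cells/well, compound added after 5 h, continuous culture at 37 C.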

[18] = target: Nuclear receptor subfamily 1 group I member 3 (Homo sapiens) (UniProt Q14994); assay: qHTS assay to identify small molecule antagonists of the constitutive androstane receptor (CAR) signaling pathway (AID 1224838); also: nearly all actives have a fitted effect of over 40% in size
Summary of the method: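 Antagonism measured as luciferase signal (ONE-Glo, 30 min, room temperature) in CAR-stimulated cells: HepG2-CYP2B6-hCAR double-stable line exposed 24 hr at 37 C to compound in a 15-point series plus 50 nM CITCO.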

[19] = A CellTox Green Cytotoxicity Assay to monitor cytotoxicity in HEK293 cells - 0 hour (AID 1224869); also: nearly all actives have a fitted effect of over 50% in size
Summary of the method: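 Fluorescence from a DNA-binding dye excluded by viable cells was measured repeatedly in the same HEK293 wells (600 cells/well) during continuous compound exposure at 37 C. Each assay gives one read point: 0, 8, 16, 24, 32 or 40 h.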

SMILES	Potency [1]	Potency [2]	Potency [3]	Potency [4]	Potency [5]	Potency [6]	Potency [7]	Potency [8]	Potency [9]	Potency [10]	outcome [11]	Potency [12]	activity change, positive = activation [13]	Potency [14]	Potency [15]	Potency [16]	Potency [17]	Potency [18]	Potency [19]
O=P(Oc1ccccc1)(Oc1ccccc1)Oc1ccccc1	inactive	inactive	inactive	21.6 µM (active) and 19.3 µM (active)	inactive	13.6 µM (active)	inactive	12.1 µM (active) and 9.69 µM (active)	inactive	inactive	inactive	89.3 µM (active) and inactive	-19.4% (inactive) and -25.7% (inactive)	inactive					
Brc1ccc(Oc2cc(Br)c(Br)cc2Br)c(Br)c1		inactive	inactive			inactive	inactive		inactive	inactive	inactive	inactive	-14.5% (inactive)	inactive	inactive	inactive	43.6 µM (active)		
CCCCCc1cc(O)cc(O)c1		inactive		54.5 µM (active)	inactive and 48.6 µM (active)			inactive	inactive	inactive	inactive	113 µM (active)			54.5 µM (active)			inactive	inactive
CNC(=O)Oc1cccc2c1OC(C)(C)O2		inactive	inactive	inactive				inactive	inactive	inactive	inactive	inactive		inactive	inactive				inactive
CCOC(=O)C(C)OC(=O)c1cc(Oc2ccc(C(F)(F)F)cc2Cl)ccc1[N+](=O)[O-] (stereo not given)			inactive	54.2 µM (active) and inactive	inactive	24.2 µM (active)	inactive		inactive	inactive	inactive	inactive	-45.1% (inactive) and -19.8% (inactive)	inactive	inactive	21.6 µM (active)	30.7 µM (active)		inactive
S=C1NCCN1		inactive	inactive		inactive			1.69 µM (active) and inactive	inactive	inactive	inactive	inactive		inactive	inactive		inactive		
Oc1cc(Cl)ccc1Cl			inactive					inactive	inactive	inactive	inactive	inactive		inactive	inactive		inactive		inactive
CC(C)(C)c1ccccc1O			inactive	inactive	inactive				inactive	inactive	inactive			inactive	inactive				inactive
C#CCOS(=O)OC1CCCCC1Oc1ccc(C(C)(C)C)cc1 (stereo not given)				inactive and 5.45 µM (active)		3.86 µM (active) and 3.06 µM (active)	inactive	12.2 µM (active) and 24.3 µM (active)	43.6 µM (active)			4.5 µM (active)	-66% (inactive) and -59.3% (inactive)		4.33 µM (active)	1.37 µM (active) and 1.54 µM (active)	13.8 µM (active) and 19.5 µM (active)		inactive
CCc1cccc(CC)c1N(COC)C(=O)CCl	inactive	inactive	inactive	18.7 µM (active) and 19.3 µM (active)	inactive			inactive	47.4 µM (active)		inactive	inactive		inactive				inactive	inactive
O=[N+]([O-])c1ccc(O)c([N+](=O)[O-])c1			30.8 µM (active)	inactive	30.8 µM (active) and 27.3 µM (active)	30.8 µM (active) and 21.7 µM (active)	inactive	inactive	inactive		inactive		-36.7% (inactive) and -43.4% (inactive)	inactive	27.4 µM (active) and 27.3 µM (active)	21.8 µM (active) and 21.7 µM (active)			inactive
CC(C)=CC1C(C(=O)OCc2coc(Cc3ccccc3)c2)C1(C)C (stereo not given)			inactive	34.4 µM (active) and 27.3 µM (active)	inactive				inactive	inactive	inactive			inactive	inactive				inactive
COP(=S)(OC)Oc1ccc([N+](=O)[O-])cc1		inactive	inactive	inactive				inactive	inactive	inactive	inactive	inactive		inactive				inactive	inactive
O=c1oc2ccccc2c(O)c1C(CC(O)c1ccc(-c2ccc(Br)cc2)cc1)c1ccccc1 (stereo not given)		inactive	inactive	inactive	inactive				52 µM (active) and inactive	inactive		inactive		inactive	inactive		inactive		
